Most compounds without a hit are left out; they make up all but 4.8% or so of the library.
SMARCA2 activ = activators of SMARCA2 function. activation, % at 9.1 µM. 370,000 tested, 1% active. MG213 cells, MMTV-luciferase reporter, dexamethasone, overnight; in the data active = activation above about 7.8%
hcDAF-12 act = activators of H. contortus DAF-12 nuclear receptor; activation, % at 6.8 µM; HEK293 hcDAF-12 lit1-tk-luc reporter, luminescence; 0% DMSO, 100% Δ7-dafachronic acid; 370,000 tested, 1.4% active;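 active = activation above the mean of all tested compounds plus 3 SD, cut at about 5.5% in these data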
hgDAF12 agonist = activates the H. glycines DAF-12 receptor ligand-binding domain. HEK293 GAL4-hgDAF12 UAS-luciferase reporter, agonist luminescence; normalized to butyrate control. activation, % at 6.8 µM. 370,000 tested, 1.8% active;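 active = activation above a cutoff set at the mean of all screened compounds plus 3 SD, cut at about 10% in these data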
ssDAF12 agonist = S. stercoralis DAF-12 activation, primary screen; HEK293 ssDAF-12/GRIP1 lit1-tk-luc reporter, luminescence; % of 3 µM dafachronic acid response; 370,000 tested, 1% active; activation, % at 6.8 µM;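 active = activation above the mean over all tested compounds plus 3 SD, cut at about 0.9% in these data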
DAX1 inh-1 = inhibits human nuclear receptor DAX1 | HEK293 Gal4-DAX1 luciferase reporter, luminescence | 340,000 tested, 0.99% active | AID 504766 | P51843 | inhibition, % at 6.75 µM;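 active = inhibition above the mean over all tested compounds plus 3 SD, cut at about 4.2% in these data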;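 also: inhibition shows as a rise in luminescence from relieved DAX1 repression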
Target sequence (P51843 207-470 limits assumed): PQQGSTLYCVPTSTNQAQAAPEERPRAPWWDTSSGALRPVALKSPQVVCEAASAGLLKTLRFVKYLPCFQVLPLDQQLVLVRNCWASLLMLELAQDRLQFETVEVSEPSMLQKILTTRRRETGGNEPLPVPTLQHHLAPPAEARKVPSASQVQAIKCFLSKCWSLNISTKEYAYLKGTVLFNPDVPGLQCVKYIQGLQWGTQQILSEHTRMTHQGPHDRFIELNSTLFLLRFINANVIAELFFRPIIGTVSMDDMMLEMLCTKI
DAX1 inh-2 = DAX1 (NR0B1) inhibition, primary screen; 370,000 tested, 1.1% active; HEK293T StAR-luciferase reporter, SF-1/DAX-1 repression relief; inhibition, % at 6.8 µM;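 active = inhibition above the mean over all tested compounds plus 3 SD, cut at about 3.6% in these data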;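 also: higher inhibition means more luminescence from relief of DAX-1 repression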
DAX1 inh confirm = confirmation of human DAX1 (NR0B1) inhibitors. shares compounds with DAX1 inh-2. HEK293T StAR-promoter luciferase reporter, SF-1/DAX-1 repression. inhibition, % at 6.8 µM. 2,400 tested, 87% active;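 active = inhibition above the average of every tested compound plus 3 SD, cut at about 3.8% in these data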;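 also: active compounds raise luminescence by relieving repression of the StAR reporter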
SF1 mutant ctr = nonselective inhibitor or artifact in SF-1 mutant DAX1 counter-screen | shares compounds with DAX1 inh-2 | AID 652136 | HEK293 StAR-luciferase, SF-1 AF2 mutant, luminescence | inhibition, % at 6.8 µM | 2,400 tested, 78% active;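 active = inhibition above the mean of all tested compounds plus 3 SD, cut at about 3% in these data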
LXRb hcDAF ctr = LXR-beta agonism as hcDAF-12 counter-screen; shares compounds with hcDAF-12 act; HEK293 Gal4-LXR tk-luc reporter, luminescence, 24 h; normalized: DMSO 0%, positive control 100%; activation, % at 6.8 µM; 3,400 tested, under 10 active; AID 743027;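 active = mean percent activation of the reporter above a cutoff set as the average over tested compounds plus their standard deviation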
hcDAF12 ag = confirmation of H. contortus DAF-12 agonists. shares compounds with hcDAF-12 act. HEK293 hcDAF-12 lit1-tk-luc reporter, luminescence; % of Δ7-dafachronic acid response. activation, % at 6.8 µM. 3,400 tested, 61% active. AID 743032;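 active = mean activation across triplicate tests above the threshold derived from the earlier primary screen, cut at about 5.5% in these data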
Hits are given with their value; n = inactive; x = not tested or not shown.

SMILES | SMARCA2 activ | hcDAF-12 act | hgDAF12 agonist | ssDAF12 agonist | DAX1 inh-1 | DAX1 inh-2 | DAX1 inh confirm | SF1 mutant ctr | LXRb hcDAF ctr | hcDAF12 ag
C(=Cc1nc2ccccc2o1)c1ccc2c(c1)OCO2 | n | 8.1 | 14.4 | n | n | 13.2 | 6.3 | n | n | 8.9
Cc1ccc(NC(=O)c2sc3ccccc3c2Cl)nc1 | n | 10.3 | 19.5 | n | n | 5.1 | 10.6 | 3.1 | n | 17.6
S=c1[nH]nc(-c2cc3c(s2)-c2ccccc2CC3)o1 | n | n | n | n | n | n | x | x | x | x
Cn1c(/C=N/Nc2nc3ccccc3[nH]2)nc2ccccc21 | n | 17 | 15 | 1.9 | n | 5.5 | n | n | n | 8.0
Cc1ccccc1NC(=O)c1nc2nccc(C)n2n1 | x | x | x | x | n | x | x | x | x | x
Cc1ccccc1-c1cc(-c2ccccc2O)on1 | n | 22 | 22 | 3.4 | n | 4.8 | 15 | 12 | n | 20
O=C(/C=C/c1ccccc1)C1=C(O)C(=O)N(CCO)C1c1ccccc1[N+](=O)[O-] (configuration not stated) | n | n | n | n | n | n | x | x | x | x
Cc1cc(C(=O)NC2CCC(C)CC2)c(C)o1 (configuration not stated) | n | 12.6 | n | n | n | 7.5 | 13.5 | 6.7 | n | 7.7
CC(C)Cc1cc(C(=O)Nc2ccc3c(c2)OCO3)no1 | n | 7.5 | 13 | 1.5 | n | 7.3 | 14 | 7.2 | n | n
CN(C)CCNC(=O)c1sc2cccc(F)c2c1Cl | n | n | n | n | n | n | x | x | x | x
CC(C)N=Cc1c(O)[nH]c2ccccc12 | n | n | n | n | n | n | x | x | x | x
Cc1cc(N/C=C/C(=O)c2cccs2)ccc1F | n | 10.2 | 23.8 | 2.1 | 6.5 | 5.2 | 17.5 | 9.5 | n | 15.8
Cc1ccc(N2C(=O)c3ccccc3C2=O)cc1 | n | n | n | n | n | n | x | x | x | x
CCSc1ncnc2c1oc1ccccc12 | n | n | n | n | n | n | x | x | x | x
CC(C)C[C@H]1COc2cc(Br)ccc2S(=O)(=O)N1Cc1cn(Cc2ccco2)nn1 | n | n | n | n | x | n | x | x | x | x
COc1ccc(C(=O)Nc2nnc(-c3ccco3)s2)cc1 | n | 7.7 | n | 1.1 | n | 6.9 | 9.0 | n | n | 7.2
O=C(Nc1ccccn1)c1sc2cccc(F)c2c1Cl | n | 14.3 | 18.7 | 1.1 | n | 8.4 | 8.5 | n | n | 17.9
Cc1cc(N/C(=C\C(=O)c2ccccc2)c2ccccc2)ccc1Br | n | n | n | n | x | n | x | x | x | x
Cn1ccc(C(=O)Nc2sc3c(c2C(N)=O)CCCCC3)n1 | n | 7.8 | 11.6 | n | n | 10.4 | 4.9 | n | n | 6.9
O=[N+]([O-])c1cccc(/C=C/c2ccc3cccc(O)c3n2)c1 | n | n | n | n | n | n | x | x | x | x
COc1ccc(-c2cn3c4c(sc3n2)CCCC4)cc1 | n | 17.4 | 13.1 | 1.3 | n | 5.1 | 11.7 | 7.9 | n | 20.4
COc1cccc(NC(=O)N2CCCCCC2)c1 | n | 7.7 | n | n | n | 4.6 | 5.7 | 4.0 | n | n
Cc1ccc2nc(-c3ccc(NC(=O)C4CCCO4)cc3)[nH]c2c1 (configuration not stated) | n | 7.7 | n | n | n | 7.3 | 12 | 6.2 | n | n

From PubChem
